According to the supplement of paper PMC10849652:
About 8,800 targets were measured; listed, in parts, are those with a hit and a random draw of the rest. About 0.5% of all pairs of compound and target were hits.

Key:
Experiment in all cases: log2 fold change, soluble protein after heating vs DMSO (PISA); higher = thermal stabilisation; K562 lysate, 10 uM; active = over 0.2 and 3.5 SD of the protein, either way, in both replicates (recomputed)
[1] = compound: C1=CC=C(C=C1)[C@H](COC2=CC3=C(C=C2)NC(=O)N3)NC(=O)C4=CC=CN(C4=O)CC5=CC(=C(C=C5)F)F
Outline: (§1)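 Following dounce homogenisation of K562 pellets in PBS pH 7.4 with 1 mM MgCl2, crude extract at 1 mg/mL protein was incubated for 30 min with 10 μM compound. Aliquots were then heated for 3 min over 48°C-58°C and pooled, NP-40 was added to 0.5% at 4°C, and soluble protein was recovered as the supernatant at 21,000xg for 90 min. Channel-sum-equalised TMTpro 16plex LC-MS/MS quantified this protein. Each value, from duplicates, is a log-two fold change in thermal stability relative to solvent controls.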

[2] = compound: CC1=C(SC2=C1C(=N[C@H](C3=NN=C(N32)C)CC(=O)N)C4=CC=C(C=C4)Cl)C
Outline: as §1

[3] = compound: CC1=C2C(=CC=C1)N=C(N(C2=O)C3=CC=CC=C3C)CN4C=NC5=C(N=CN=C54)N
Outline: as §1

[4] = compound: Cc1sc2c(c1C)C(c1ccc(Cl)cc1)=N[C@@H](CC(=O)OC(C)(C)C)c1nnc(C)n1-2
Outline: as §1

[5] = compound: c1ccc([C@@H]2C[C@H]2NC2CCNCC2)cc1
Outline: as §1

Measured: log2 fold change

PCBP2 (UniProt H3BRU6)
inactive: [1] 0.166 | [2] -0.15 | [3] -0.208 | [4] 0.104 | [5] -0.11

PLK1 (UniProt P53350)
inactive: [1] 0.033 | [2] 0.042 | [3] 0.052 | [4] -0.026 | [5] 0.084

PPIC (UniProt P45877)
Chain of UniProt P45877 (P45877 whole entry, looked up): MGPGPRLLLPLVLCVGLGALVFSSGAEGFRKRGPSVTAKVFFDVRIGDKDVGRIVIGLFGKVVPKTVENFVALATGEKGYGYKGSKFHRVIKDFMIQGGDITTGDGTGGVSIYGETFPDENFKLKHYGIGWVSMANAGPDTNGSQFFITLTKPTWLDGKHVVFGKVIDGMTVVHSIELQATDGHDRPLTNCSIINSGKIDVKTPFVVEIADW
inactive: [1] 0.209 | [2] -0.242 | [3] 0.12 | [4] 0.005 | [5] 0.055

PIK3C3 (UniProt Q8NEB9)
Chain of UniProt Q8NEB9 (Q8NEB9 whole entry, looked up): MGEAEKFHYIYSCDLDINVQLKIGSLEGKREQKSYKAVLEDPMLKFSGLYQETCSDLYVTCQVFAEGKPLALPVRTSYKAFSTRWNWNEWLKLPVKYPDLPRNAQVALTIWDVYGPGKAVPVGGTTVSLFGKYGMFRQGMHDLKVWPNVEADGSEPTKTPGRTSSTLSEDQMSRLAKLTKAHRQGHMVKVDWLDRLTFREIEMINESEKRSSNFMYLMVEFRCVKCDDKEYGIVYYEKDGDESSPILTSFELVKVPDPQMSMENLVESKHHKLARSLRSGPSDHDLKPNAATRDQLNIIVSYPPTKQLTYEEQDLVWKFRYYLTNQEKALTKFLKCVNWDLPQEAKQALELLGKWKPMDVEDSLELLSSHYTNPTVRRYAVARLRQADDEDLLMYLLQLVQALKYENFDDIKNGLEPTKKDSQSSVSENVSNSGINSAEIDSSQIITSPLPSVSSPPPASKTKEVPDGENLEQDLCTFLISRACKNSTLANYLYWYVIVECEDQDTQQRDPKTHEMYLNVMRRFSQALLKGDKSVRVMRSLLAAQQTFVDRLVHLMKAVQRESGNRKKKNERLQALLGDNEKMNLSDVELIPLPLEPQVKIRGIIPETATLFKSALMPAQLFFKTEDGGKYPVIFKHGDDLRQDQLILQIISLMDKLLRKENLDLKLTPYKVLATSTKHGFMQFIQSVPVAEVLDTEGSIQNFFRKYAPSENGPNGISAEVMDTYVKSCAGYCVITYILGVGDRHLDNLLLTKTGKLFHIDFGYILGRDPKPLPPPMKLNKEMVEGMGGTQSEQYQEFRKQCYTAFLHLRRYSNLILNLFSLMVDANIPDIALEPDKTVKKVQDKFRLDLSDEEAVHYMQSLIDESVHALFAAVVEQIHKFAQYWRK
inactive: [1] -0.041 | [2] -0.032 | [3] -0.036 | [4] -0.014 | [5] -0.114

PIM1 isoform 2 (UniProt P11309)
inactive: [1] -0.115 | [2] -0.046 | [3] -0.127 | [4] -0.025 | [5] -0.191

PIK3R2 (UniProt O00459)
inactive: [1] 0.002 | [2] -0.058 | [3] 0.272 | [4] 0.024 | [5] -0.007

PPOX (UniProt P50336)
active: [1] 0.579
inactive: [2] 0.012 | [3] -0.009 | [4] -0.02 | [5] -0.023

PRKAR2B (UniProt P31323)
inactive: [1] -0.028 | [2] 0.018 | [3] 0.011 | [4] -0.002 | [5] 0.068

PDCD6IP isoform 2 (UniProt Q8WUM4)
inactive: [1] -0.019 | [2] -0.004 | [3] 0.018 | [4] 0.02 | [5] 0.056

PFKP (UniProt Q01813)
inactive: [1] -0.005 | [2] 0.02 | [3] 0.043 | [4] -0.031 | [5] 0.027

PIK3CD (UniProt O00329)
Chain of UniProt O00329 (O00329 whole entry, looked up): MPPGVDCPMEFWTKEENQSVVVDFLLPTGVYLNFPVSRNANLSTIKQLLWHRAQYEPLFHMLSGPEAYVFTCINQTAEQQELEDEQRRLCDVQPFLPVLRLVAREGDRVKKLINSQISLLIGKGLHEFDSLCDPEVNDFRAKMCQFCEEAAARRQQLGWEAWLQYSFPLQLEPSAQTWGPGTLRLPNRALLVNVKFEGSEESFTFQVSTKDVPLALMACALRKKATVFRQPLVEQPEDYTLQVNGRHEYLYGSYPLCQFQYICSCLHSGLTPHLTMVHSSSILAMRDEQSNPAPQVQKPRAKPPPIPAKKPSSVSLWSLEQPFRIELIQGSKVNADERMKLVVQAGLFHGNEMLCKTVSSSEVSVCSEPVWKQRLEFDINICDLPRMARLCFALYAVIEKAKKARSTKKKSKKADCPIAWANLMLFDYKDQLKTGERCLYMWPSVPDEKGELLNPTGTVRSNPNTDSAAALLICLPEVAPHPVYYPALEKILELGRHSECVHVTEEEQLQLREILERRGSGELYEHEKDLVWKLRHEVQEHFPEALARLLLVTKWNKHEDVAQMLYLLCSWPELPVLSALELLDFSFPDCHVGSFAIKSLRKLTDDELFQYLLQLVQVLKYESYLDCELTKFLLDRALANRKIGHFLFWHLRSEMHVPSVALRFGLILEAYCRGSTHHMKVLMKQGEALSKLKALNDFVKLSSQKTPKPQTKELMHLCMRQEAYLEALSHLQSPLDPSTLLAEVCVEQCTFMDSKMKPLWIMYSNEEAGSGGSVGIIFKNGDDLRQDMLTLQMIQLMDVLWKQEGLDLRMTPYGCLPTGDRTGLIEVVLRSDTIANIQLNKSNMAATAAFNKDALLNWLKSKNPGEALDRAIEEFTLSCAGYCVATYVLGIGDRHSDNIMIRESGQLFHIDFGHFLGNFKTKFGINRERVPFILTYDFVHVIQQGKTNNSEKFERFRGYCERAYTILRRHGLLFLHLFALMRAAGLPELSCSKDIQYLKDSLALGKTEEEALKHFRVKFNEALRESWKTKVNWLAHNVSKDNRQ
active: [3] 0.443
inactive: [1] -0.053 | [2] 0.075 | [4] -0.027 | [5] 0.043

PHC1 (UniProt P78364)
inactive: [1] 0.025 | [2] 0.001 | [3] 0.041 | [4] -0.049

PFN1 (UniProt P07737)
inactive: [1] -0.004 | [2] 0.009 | [3] 0 | [4] -0.004 | [5] -0.007

PREP (UniProt P48147)
inactive: [1] 0.006 | [2] 0.02 | [3] 0.013 | [4] -0.02 | [5] 0.03

PTPN6 isoform 4 (UniProt P29350)
inactive: [1] 0.12 | [2] 0.029 | [3] 0.063 | [4] 0.047 | [5] 0.133

PIKFYVE (UniProt Q9Y2I7)
inactive: [1] -0.005 | [2] 0.007 | [3] 0.016 | [4] 0.054 | [5] -0.03

PCBP2 (UniProt F8W0G4)
inactive: [1] 0.16 | [2] 0.052 | [3] 0.043 | [4] 0.103

PLIN2 (UniProt Q99541)
inactive: [1] -0.138 | [2] 0.015 | [3] 0.021 | [4] -0.018 | [5] 0.014

PTMA isoform 2 (UniProt P06454)
Chain of UniProt P06454 (P06454 whole entry, looked up): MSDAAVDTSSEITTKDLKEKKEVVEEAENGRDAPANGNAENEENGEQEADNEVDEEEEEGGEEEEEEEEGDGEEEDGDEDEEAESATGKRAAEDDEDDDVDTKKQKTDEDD
inactive: [1] 0.098 | [2] -0.016

PRKCB isoform 2 (UniProt P05771)
inactive: [1] -0.007 | [2] -0.022 | [3] 0.086 | [4] 0.07 | [5] -0.005

PRIMPOL (UniProt Q96LW4)
inactive: [1] 0.009 | [2] 0.009 | [3] -0.015 | [4] -0.024

PRKRA (UniProt O75569)
inactive: [1] -0.002 | [2] 0.027 | [3] 0.031 | [4] 0.029 | [5] 0.036

PPP2R3C (UniProt Q969Q6)
Chain of UniProt Q969Q6 (Q969Q6 whole entry, looked up): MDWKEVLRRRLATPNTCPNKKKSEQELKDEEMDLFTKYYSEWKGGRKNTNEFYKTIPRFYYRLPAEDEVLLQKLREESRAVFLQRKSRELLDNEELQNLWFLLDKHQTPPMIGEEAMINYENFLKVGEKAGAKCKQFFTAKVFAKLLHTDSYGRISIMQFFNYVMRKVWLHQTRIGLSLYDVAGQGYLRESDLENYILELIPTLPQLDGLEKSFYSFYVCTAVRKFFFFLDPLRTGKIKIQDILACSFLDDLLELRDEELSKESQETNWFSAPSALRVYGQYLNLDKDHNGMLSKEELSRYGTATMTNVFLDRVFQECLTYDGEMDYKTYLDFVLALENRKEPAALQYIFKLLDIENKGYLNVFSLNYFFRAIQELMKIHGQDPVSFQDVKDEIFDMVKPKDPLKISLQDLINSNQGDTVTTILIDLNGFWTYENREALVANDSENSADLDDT
inactive: [1] -0.044 | [2] 0.006 | [3] 0.042 | [4] -0.052 | [5] 0.059

PIK3CG (UniProt P48736)
Chain of UniProt P48736 (P48736 whole entry, looked up): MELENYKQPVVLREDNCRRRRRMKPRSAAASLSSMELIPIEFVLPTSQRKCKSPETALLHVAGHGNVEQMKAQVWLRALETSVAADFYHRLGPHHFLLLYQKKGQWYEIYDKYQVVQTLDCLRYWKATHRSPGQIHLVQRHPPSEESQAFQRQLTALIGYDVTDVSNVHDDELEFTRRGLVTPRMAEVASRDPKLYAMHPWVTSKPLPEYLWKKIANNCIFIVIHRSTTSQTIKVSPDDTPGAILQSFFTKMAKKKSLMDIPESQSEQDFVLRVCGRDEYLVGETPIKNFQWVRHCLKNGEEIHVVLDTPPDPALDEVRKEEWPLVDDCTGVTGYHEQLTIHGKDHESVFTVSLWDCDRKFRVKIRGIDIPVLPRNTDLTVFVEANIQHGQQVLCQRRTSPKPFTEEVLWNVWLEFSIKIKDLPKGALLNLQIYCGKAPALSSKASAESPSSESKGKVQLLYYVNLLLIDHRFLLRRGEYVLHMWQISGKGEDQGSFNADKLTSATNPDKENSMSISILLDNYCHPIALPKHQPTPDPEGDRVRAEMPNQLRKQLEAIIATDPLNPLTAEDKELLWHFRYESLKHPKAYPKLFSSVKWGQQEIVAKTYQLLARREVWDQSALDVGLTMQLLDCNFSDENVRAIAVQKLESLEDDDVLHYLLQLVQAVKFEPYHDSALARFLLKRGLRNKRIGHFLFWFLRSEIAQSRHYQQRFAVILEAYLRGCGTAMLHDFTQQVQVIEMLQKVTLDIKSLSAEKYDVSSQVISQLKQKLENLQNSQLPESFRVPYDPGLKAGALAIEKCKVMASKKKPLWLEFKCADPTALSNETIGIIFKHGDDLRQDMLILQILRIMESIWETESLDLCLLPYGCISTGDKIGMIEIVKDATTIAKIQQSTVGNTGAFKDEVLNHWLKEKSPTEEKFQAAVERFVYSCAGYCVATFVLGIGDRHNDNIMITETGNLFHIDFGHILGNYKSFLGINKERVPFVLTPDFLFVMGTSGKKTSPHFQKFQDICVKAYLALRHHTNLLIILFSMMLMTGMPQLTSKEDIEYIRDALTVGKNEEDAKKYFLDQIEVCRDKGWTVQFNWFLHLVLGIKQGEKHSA
inactive: [1] -0.076 | [2] -0.065 | [3] 0.109 | [4] -0.047 | [5] -0.105

PTMA (UniProt P06454)
inactive: [1] 0.015 | [2] 0.018 | [3] 0.01 | [4] -0.004 | [5] 0.241

PPP1R12B isoform 6 (UniProt O60237)
inactive: [1] 0.043 | [2] 0.033 | [3] 0.088 | [4] -0.145

PTP4A1 (UniProt Q93096)
inactive: [1] 0.047 | [2] 0.006 | [3] 0.012 | [4] -0.01 | [5] 0.041

PHF14 (UniProt O94880)
Chain of UniProt O94880 (O94880 whole entry, looked up): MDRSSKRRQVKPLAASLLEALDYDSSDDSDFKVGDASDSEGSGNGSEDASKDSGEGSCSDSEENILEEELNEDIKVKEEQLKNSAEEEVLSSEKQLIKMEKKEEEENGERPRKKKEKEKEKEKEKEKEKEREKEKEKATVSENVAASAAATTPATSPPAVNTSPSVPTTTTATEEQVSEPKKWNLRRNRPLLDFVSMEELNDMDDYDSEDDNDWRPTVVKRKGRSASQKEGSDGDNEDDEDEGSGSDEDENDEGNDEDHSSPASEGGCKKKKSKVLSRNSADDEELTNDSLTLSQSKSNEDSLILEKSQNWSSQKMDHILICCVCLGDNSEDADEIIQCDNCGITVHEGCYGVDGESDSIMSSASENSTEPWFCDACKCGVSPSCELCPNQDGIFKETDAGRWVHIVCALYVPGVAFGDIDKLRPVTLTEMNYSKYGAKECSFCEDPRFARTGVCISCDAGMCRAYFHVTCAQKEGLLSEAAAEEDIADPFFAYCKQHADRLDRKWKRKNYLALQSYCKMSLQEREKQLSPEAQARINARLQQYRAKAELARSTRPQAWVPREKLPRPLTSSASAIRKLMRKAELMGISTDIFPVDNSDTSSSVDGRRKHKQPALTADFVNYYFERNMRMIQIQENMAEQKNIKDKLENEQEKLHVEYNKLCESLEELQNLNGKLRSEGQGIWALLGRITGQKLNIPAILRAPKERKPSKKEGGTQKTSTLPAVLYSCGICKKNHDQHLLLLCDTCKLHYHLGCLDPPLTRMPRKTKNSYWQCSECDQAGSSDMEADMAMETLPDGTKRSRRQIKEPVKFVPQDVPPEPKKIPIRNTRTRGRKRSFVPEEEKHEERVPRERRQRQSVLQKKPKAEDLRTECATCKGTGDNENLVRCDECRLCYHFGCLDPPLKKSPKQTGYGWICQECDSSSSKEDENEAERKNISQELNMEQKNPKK
inactive: [1] 0.048 | [2] 0.025 | [3] -0.038 | [4] 0.019

PIP4K2C (UniProt Q8TBX8)
inactive: [1] -0.12 | [2] -0.062 | [3] -0.113 | [4] -0.023 | [5] -0.011

PIK3CB (UniProt P42338)
active: [3] 0.518
inactive: [1] -0.066 | [2] -0.054 | [4] -0.049 | [5] -0.033

PPP3CA isoform 2 (UniProt Q08209)
inactive: [1] -0.026 | [2] -0.115 | [3] -0.017 | [4] 0.004 | [5] 0.043

PPP2R5B (UniProt Q15173)
inactive: [1] -0.08 | [2] -0.037 | [3] -0.024 | [4] -0.006 | [5] 0.066

PGGT1B (UniProt P53609)
inactive: [1] -0.055 | [2] 0.021 | [3] -0.013 | [4] -0.004 | [5] 0.064

POLD1 (UniProt P28340)
inactive: [1] 0.026 | [2] 0.003 | [3] 0.011 | [4] 0.03 | [5] 0.042

PELO (UniProt Q9BRX2)
inactive: [1] -0.014 | [2] 0.05 | [3] 0.034 | [4] 0.087 | [5] 0.27

PCBP2 isoform 3 (UniProt Q15366)
inactive: [1] -0.011 | [2] 0.017 | [3] -0.041 | [4] 0.061 | [5] 0.05

PHOSPHO2 (UniProt Q8TCD6)
Chain of UniProt Q8TCD6 (Q8TCD6 whole entry, looked up): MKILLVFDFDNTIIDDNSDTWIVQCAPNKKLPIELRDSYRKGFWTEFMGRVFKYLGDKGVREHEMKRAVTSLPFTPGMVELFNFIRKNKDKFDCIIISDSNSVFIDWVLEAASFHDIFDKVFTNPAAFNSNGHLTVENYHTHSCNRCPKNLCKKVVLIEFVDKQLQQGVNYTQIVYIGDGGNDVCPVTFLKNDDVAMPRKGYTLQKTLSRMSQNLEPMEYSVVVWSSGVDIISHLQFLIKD
inactive: [1] -0.029 | [2] 0.02 | [3] 0.046 | [4] -0.053 | [5] 0.061

PHKG2 (UniProt P15735)
inactive: [1] 0.039 | [2] -0.038 | [3] -0.037 | [4] -0.002 | [5] -0.022

PSMB9 (UniProt P28065)
inactive: [1] 0.074 | [2] 0.159 | [3] 0.111 | [4] -0.095 | [5] -0.013

QKI (UniProt Q96PU8)
inactive: [1] -0.071 | [2] -0.001 | [3] -0.023 | [4] 0.04 | [5] -0.034

PTGR2 (UniProt Q8N8N7)
inactive: [1] 0.009 | [2] 0.039 | [3] -0.003 | [4] -0.048 | [5] -0.004

PCF11 (UniProt O94913)
inactive: [1] -0.135 | [2] 0.018 | [3] 0.022 | [4] 0.008 | [5] 0.079

PPIL2 (UniProt Q13356)
inactive: [1] 0.036 | [2] 0.005 | [3] 0.029 | [4] 0.082 | [5] 0.011

PHKA2 (UniProt P46019)
inactive: [1] -0.111 | [2] 0.028 | [3] 0.052 | [4] 0.021 | [5] 0.038

PCLAF (UniProt Q15004)
inactive: [1] 0.053 | [2] 0.016 | [3] -0.037 | [4] -0.059 | [5] -0.039

PHLDB1 (UniProt Q86UU1)
inactive: [1] -0.006 | [2] 0.007 | [3] 0.054 | [4] -0.027 | [5] 0.036

PRIM1 (UniProt P49642)
inactive: [1] 0.009 | [2] -0.051 | [3] -0.018 | [4] -0.006 | [5] 0.047

PDXK (UniProt O00764)
inactive: [1] 0.014 | [2] -0.039 | [3] -0.029 | [4] -0.028 | [5] -0.056

POGK (UniProt Q9P215)
inactive: [1] -0.142 | [2] 0.13 | [3] -0.008 | [4] 0.016 | [5] -0.068

PTGES2 (UniProt Q9H7Z7)
inactive: [1] 0.166 | [2] -0.119 | [3] -0.101 | [4] -0.006 | [5] 0.014

POC5 (UniProt Q8NA72)
inactive: [1] 0.016 | [2] -0.052 | [3] 0.161 | [4] 0.17 | [5] -0.097

PMS2 (UniProt P54278)
inactive: [1] -0.021 | [2] 0.005 | [3] 0.024 | [4] -0.031 | [5] 0.039

PUS1 (UniProt Q9Y606)
inactive: [1] 0 | [2] 0.014 | [3] 0.013 | [4] -0.024 | [5] 0.029

PWP1 (UniProt Q13610)
inactive: [1] 0.041 | [2] -0.041 | [3] -0.052 | [4] -0.004 | [5] 0.088
